Test results: PubChem BioAssay AID488899 (Broad Institute, 2010)
Screen size: about 330,000 compounds; about 2,800 (0.85%) were called active.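 The calls were made as follows: active = mean inhibition across replicates of 60% or more, whatever share of single replicates reaches that level; inconclusive = some that reach 60%, reason not given; inactive = mean inhibition across replicates below 60%.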 The list comes from a sample in which actives are over-represented; it also holds similar structures and randomly drawn compounds.

Assay: inhibitors of MITF-dependent TRPM1 promoter reporter, primary screen, cell-based, SK-MEL-5, single point, luciferase (AID 488899)
Details: SK-MEL-5 TRPM1 promoter luciferase, 24 h; at 12.5 µM; hits give high values

inhibition, inactive:
O=c1oc2ccccc2c(=O)c2ccccc12 -0.811%
Cc1ccc(-c2cn3cc([N+](=O)[O-])ccc3n2)cc1 48.1%
Cc1ccc(CN(CC(=O)NCC2CCCO2)S(=O)(=O)c2ccc(C)cc2)cc1 (stereo not drawn) -1.73%
CCC1CCCCN1C(=S)Nc1ccc(SC(F)F)cc1 (stereo not drawn) -3.13%
CC1C(=O)N(Cc2ccccc2)c2ccccc2N1C(=O)c1ccccc1 (stereo not drawn) 8.87%
O=C(CCc1ccccc1Cl)Nc1ccc(S(=O)(=O)Nc2nccs2)cc1 12.4%
CCCCCN(C(=O)NC(=O)Nc1ccccc1C)S(C)(=O)=O 4.88%
COc1cc(CCC(=O)N2CCN(c3ccccc3Cl)CC2)cc(OC)c1OC 7.49%
Cc1ccccc1-n1nc(C)c2c1N=C1C(Cl)=CC(Cl)=CN1C2c1ccc(C(=O)O)cc1 (stereo not drawn) 5.65%
CN(C)/C=C(\C#N)C(=O)c1cccnc1Oc1ccc(F)cc1F -3.39%
COc1cccc2sc3cc(NCC[C@@H]4CCCN4C)ccc3c(=O)c12 -35.6%
Cc1ccc(OCC(=O)Nc2ccc(NC(=O)c3cccs3)cc2)c(C)c1 27.8%
COc1ccc(C(=O)Nc2cccc(NC(=O)c3ccc(OC)cc3OC)n2)c(OC)c1 -13.3%
O=C(Nc1ccc2ccccc2c1[N+](=O)[O-])c1ccccc1 -36.6%
NC(=O)NC(CC(=O)NNC(=O)c1ccccn1)c1ccc(Cl)cc1 (stereo not drawn) -12.2%
CCC1=Nc2cc(C(=O)NCCN3CCCC3)ccc2Sc2ccc(C)cc21 -15.3%
O=C1NCC(c2ccccc2)(c2ccccc2)C(=O)N1 -7.87%
O=[N+]([O-])c1ccc(C=NN=Cc2ccc([N+](=O)[O-])cc2)cc1 -1.22%
CCN(CC)S(=O)(=O)c1ccc(N2CCOCC2)c(NC(=O)c2ccc(=O)n(C)n2)c1 2.54%
Cc1ccc(CN2CC(C(=O)N3CCN(S(=O)(=O)c4ccccc4)CC3)CC2=O)cc1 (stereo not drawn) -1.06%
COc1ccc2sc(-c3ccc(N(C)C)cc3)c(C#CCO)c2c1 -46.5%
CC(=O)c1nc2ccccc2n1Cc1ccccc1 3.29%
CCc1ccc(-c2cc(C)no2)cc1S(=O)(=O)NCCc1ccc(S(N)(=O)=O)cc1 -13.2%
CC(C)OC(=O)CN1CCN(c2ccc(Cl)cc2)CC1 -22.1%
CCOc1cccc2c1OC1(CCCCC1)N1N=C(c3cccnc3)CC21 (stereo not drawn) -62.4%
CN(CC(=O)Nc1ccc(F)c(F)c1F)C(=O)Cn1cnc2c1c(=O)n(C)c(=O)n2C -2.69%
CC(=NCc1ccco1)c1c(C(F)(F)F)[nH]n(-c2nc3ccccc3s2)c1=O -61.7%
Nc1ncnc2c1cnn2C1CC(O)C(CO)O1 (stereo not drawn) -4.63%
O=[N+]([O-])c1ccccc1/C=C/CN1CCCC(CO)C1 (stereo not drawn) 3.33%
COc1ccccc1-c1nnc2n1N=C(c1ccc(OC(F)F)c(OCC3CC3)c1)CS2 -4.86%
COc1ccc(C2=NN(c3nc4ccccc4s3)C(=O)C2)cc1 19.7%
O=C(NNC(=O)c1ccc2ccccc2c1)c1ccc(Cl)cc1 10.1%
CCOc1ccc(NC(=O)CCC(=O)NNC(=O)NC2CCCCC2)cc1 -2.59%
Cc1ccc(OCC(=O)Nc2ccc3oc(=O)ccc3c2)cc1C -15.4%
COc1ccc(C(=O)CCC(=O)Nc2ccc(Cl)cc2)cc1 -4.44%
COc1ccccc1OCCNc1cc(N2CCOCC2)ccc1[N+](=O)[O-] -28%
COc1ccc(C(C[N+](=O)[O-])n2nc(C)cc2C)cc1 (stereo not drawn) 27.2%
CC(=O)N(CC(O)CO)c1c(I)c(C(=O)NCC(O)CO)c(I)c(C(=O)NCC(O)CO)c1I (stereo not drawn) -3.11%
CCOc1ccc(CN2CCNC(=O)C2CC(=O)NCCCC2CCCC2)cc1 (stereo not drawn) -18.3%
CCCC/C(C)=N/NC(=O)NC1CCCCC1 4.57%
CN(C)Cc1c(C(=O)N/N=C/c2ccccc2OCc2ccc(F)cc2)nnn1-c1nonc1N -15.2%
N#Cc1nc(N)nc(N(c2ccccc2)c2ccccc2)n1 10.4%
Cc1ccc(C(=O)Nc2ccc(NC(=O)c3cccs3)cc2)c(C)c1 -4.59%
NS(=O)(=O)c1ccc(CNC(=O)c2ccc(Cl)cc2[N+](=O)[O-])cc1 10.6%
O=C(c1ccc2nc(N3CCOCC3)sc2c1)N1CCN(c2ccc(Cl)cc2)CC1 4.87%
COc1ccc2nc(N3C(=O)C(O)=C(C(=O)c4ccco4)C3c3ccco3)sc2c1 (stereo not drawn) 10.6%

inhibition, active:
COc1cccc(CNCCc2c[nH]c3ccccc23)c1OCc1ccccc1F 95.2%
CC1CCCCC1NC(=O)/C(C#N)=C/C=C/c1ccccc1[N+](=O)[O-] (stereo not drawn) 87%
CN(O)C(=S)c1ccccc1 82%
Cc1ccc(CS(=O)(=O)c2ncc(Cl)c(C(=O)Nc3nnc(C)s3)n2)cc1 85.4%
CCN1/C(=C\c2ccc3ccccc3[n+]2CC)Sc2cc(C)ccc21 104%
CC(=O)Nc1ccccc1Sc1ccc2c3c(cccc13)C(=O)N(c1ccc(C)cc1)C2=O 65.2%
CC(C)(C)c1cc(C(=O)N/N=C/c2ccc([N+](=O)[O-])s2)n[nH]1 85.1%
Cc1cc(-c2n[nH]c(=S)n2/N=C/C(Br)=C/c2ccccc2)n[nH]1 71.3%
CC[C@]1(O)C[C@@H]2CN(CCc3c([nH]c4ccccc34)[C@@](C(=O)OC)(c3cc4c(cc3OC)N(C)[C@H]3[C@@](O)(C(=O)OC)[C@H](OC(C)=O)[C@]5(CC)C=CCN6CC[C@]43[C@@H]65)C2)C1 62.2%
CC(=O)c1ccc(S(=O)(=O)N2CCN(C(=O)/C=C/c3ccc4ccccc4n3)CC2)cc1 72.5%
O=C(Nc1ccccc1Cl)/C(Cl)=C(\Cl)S(=O)c1ccccc1 (stereo not drawn) 97%
CCOc1cc(/C=C(/C#N)c2ccc(Cl)cc2)cc(Cl)c1OCC(=O)O 98.2%
